Assay results as given in the OligoGym collection.

Molecular target: TSEN34
Test: pooled miR-30 sensor sort-seq; sequence = guide strand
Details: shRNA
Note: reference of the scale not given here.

How did the sensor-assay potency score (higher = more potent) turn out when TCTGTAGATACTGTAGCGCAGC was run?
Its sensor-assay potency score (higher = more potent) is -0.735.

TCTAGTTTCTGCTTCTTAGCAG was tested. Which sensor-assay potency score (higher = more potent) did it give?
Its sensor-assay potency score (higher = more potent) is 0.419.

For TCTCTGTAGATACTGTAGCGCA, which sensor-assay potency score (higher = more potent) is on record?
The sensor-assay potency score (higher = more potent) was -0.97.

TAGACCAGGAAGTCACCTCCGA was tested. Which sensor-assay potency score (higher = more potent) did it give?
The sensor-assay potency score (higher = more potent) was 0.0618.

For TACTGTAGCGCAGCTCGTGGGC, which sensor-assay potency score (higher = more potent) is on record?
Its sensor-assay potency score (higher = more potent) is -0.594.

TCGGGCATCAGCAGCAGCGGGA was tested. Which sensor-assay potency score (higher = more potent) did it give?
The sensor-assay potency score (higher = more potent) was -1.31.

For ATCACTGGTCTCATCCTCTTTG, which sensor-assay potency score (higher = more potent) is on record?
Its sensor-assay potency score (higher = more potent) is -0.941.

For TTCTGCTTCTTAGCAGCCTGGC, which sensor-assay potency score (higher = more potent) is on record?
The sensor-assay potency score (higher = more potent) was -0.77.

Which sensor-assay potency score (higher = more potent) does the source give for AATCTTCTCCAGGAGCTCCTGA here?
Its sensor-assay potency score (higher = more potent) is -1.01.

Molecular target: TSPAN3
Test: as above
Details: shRNA

TAAGCAGGATCTCTACTCCTTC was tested. Which sensor-assay potency score (higher = more potent) did it give?
Its sensor-assay potency score (higher = more potent) is -0.519.

How did the sensor-assay potency score (higher = more potent) turn out when TTGCTCTGTAAACATATCCCAA was run?
The sensor-assay potency score (higher = more potent) was -1.02.

Which sensor-assay potency score (higher = more potent) does the source give for TACACTTTCTGAATGCTGCGAT here?
Its sensor-assay potency score (higher = more potent) is 1.02.

For TTATACACTTTCTGAATGCTGC, which sensor-assay potency score (higher = more potent) is on record?
Its sensor-assay potency score (higher = more potent) is -0.18.

Which sensor-assay potency score (higher = more potent) does the source give for TTTCTTTGAACCAATCTGTATT here?
The sensor-assay potency score (higher = more potent) was -1.05.

Which sensor-assay potency score (higher = more potent) does the source give for AATTCCACAACAATGCAGCTGT here?
The sensor-assay potency score (higher = more potent) was 0.00279.

AACCACTACAACAACTTCTGTG was tested. Which sensor-assay potency score (higher = more potent) did it give?
Its sensor-assay potency score (higher = more potent) is 0.151.

For TAGGTCTTATACACTTTCTGAA, which sensor-assay potency score (higher = more potent) is on record?
Its sensor-assay potency score (higher = more potent) is -0.69.

How did the sensor-assay potency score (higher = more potent) turn out when TTCTGTGACAAAAACCAAGAGC was run?
The sensor-assay potency score (higher = more potent) was -0.255.

For TTGCTGGCAGTCTCTCTGCAGC, which sensor-assay potency score (higher = more potent) is on record?
Its sensor-assay potency score (higher = more potent) is -1.25.

Which sensor-assay potency score (higher = more potent) does the source give for TTTCTTGTAGCTTCTTCACTAC here?
The sensor-assay potency score (higher = more potent) was -0.264.

Molecular target: TSPAN8
Test: as above
Details: shRNA

Which sensor-assay potency score (higher = more potent) does the source give for TATAGCACCGCAGCATCCCAGG here?
The sensor-assay potency score (higher = more potent) was -1.12.

With TATGAAAAACAACAGAAGCATG as the sequence, how does the sensor-assay potency score (higher = more potent) read?
The sensor-assay potency score (higher = more potent) was -1.79.

How did the sensor-assay potency score (higher = more potent) turn out when TATGTCTAGAAGATATCTGTGG was run?
Its sensor-assay potency score (higher = more potent) is -0.374.

TTTGAAAACAGCTCCTAGGATA was tested. Which sensor-assay potency score (higher = more potent) did it give?
Its sensor-assay potency score (higher = more potent) is -0.99.

AACAACAGAAGCATGCAGCGAC was tested. Which sensor-assay potency score (higher = more potent) did it give?
The sensor-assay potency score (higher = more potent) was -0.179.

With TAGATTTGAAAACAGCTCCTAG as the sequence, how does the sensor-assay potency score (higher = more potent) read?
Its sensor-assay potency score (higher = more potent) is -0.482.

Which sensor-assay potency score (higher = more potent) does the source give for TAGGATACCTGTCGCCACCTGC here?
The sensor-assay potency score (higher = more potent) was -0.685.

TTGCTTGAGAGTCATTGCTTAC was tested. Which sensor-assay potency score (higher = more potent) did it give?
Its sensor-assay potency score (higher = more potent) is -1.33.

For TTAGATTTGAAAACAGCTCCTA, which sensor-assay potency score (higher = more potent) is on record?
The sensor-assay potency score (higher = more potent) was 0.475.

TTGTTTTCCATTATAGCTTTGG was tested. Which sensor-assay potency score (higher = more potent) did it give?
The sensor-assay potency score (higher = more potent) was -0.474.

How did the sensor-assay potency score (higher = more potent) turn out when TTGAGAGTCATTGCTTACTCGT was run?
Its sensor-assay potency score (higher = more potent) is -0.804.

Molecular target: TSPY2
Test: as above
Details: shRNA

How did the sensor-assay potency score (higher = more potent) turn out when ATGAACACGATGCTTCTCTTCT was run?
Its sensor-assay potency score (higher = more potent) is -0.856.

For TCTTGCAGAGATGAACACGATG, which sensor-assay potency score (higher = more potent) is on record?
Its sensor-assay potency score (higher = more potent) is -0.976.

TCCTGCACAGCCTCCATCCTGA was tested. Which sensor-assay potency score (higher = more potent) did it give?
Its sensor-assay potency score (higher = more potent) is -1.01.

Molecular target: TSPYL2
Test: as above
Details: shRNA

Which sensor-assay potency score (higher = more potent) does the source give for TTGTGGTCAGGATTCTCGCTGT here?
Its sensor-assay potency score (higher = more potent) is -0.451.

TTCATTGTCACTGTCGCTGCTG was tested. Which sensor-assay potency score (higher = more potent) did it give?
The sensor-assay potency score (higher = more potent) was 0.841.

How did the sensor-assay potency score (higher = more potent) turn out when ATTGTCTTCAGGATTCTCGTTG was run?
The sensor-assay potency score (higher = more potent) was -0.109.

ATGTCTGAGATCCTGTACCTGC was tested. Which sensor-assay potency score (higher = more potent) did it give?
The sensor-assay potency score (higher = more potent) was -1.08.

For TCTCTGTCGTCATCATCGCTGC, which sensor-assay potency score (higher = more potent) is on record?
Its sensor-assay potency score (higher = more potent) is -0.7.

How did the sensor-assay potency score (higher = more potent) turn out when TCAATGTCTGAGATCTCGCTGA was run?
Its sensor-assay potency score (higher = more potent) is 0.0217.
